Screening data (PubChem BioAssay)
TDP1 cell noCPT – qHTS for Inhibitors of human tyrosyl-DNA phosphodiesterase 1 (TDP1): qHTS in cells in absence of CPT. Potency, µM (doses to about 46.2 µM), without a hit: at the top dose activity change, negative = growth inhibition, hits mostly inhibitors. AID 686978, 2013. actives 15% (n = 420,000). DT40 Tdp1-/- hTDP1 cells, no CPT, ATP luminescence, 48 h; also: potency is read from the fitted curve at half-maximal effect; % is scaled to controls: 0 for no effect and ±100 for the full control effect; nearly all actives have a fitted effect of over 55% in size
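No-CPT arm: Tdp1-/-;hTDP1 DT40 cells (400/well) plus compounds, incubated ≥48 hr at 37 °C. Readout CellTiter-Glo luminescence.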
ClpP mod – qHTS Assay for Activators of ClpP; ATP-dependent Clp protease proteolytic subunit (Bacillus subtilis (strain 168)), P80244; purified B. subtilis ClpP, FRET peptide cleavage, 20 min; Potency, µM (top dose mostly 57.5 µM), without a hit: at the highest dose activity change, negative = active; actives 1.9% (n = 340,000); active = well fitted falling curve with a large enough effect; inconclusive = small, poorly fitted or top-dose-only effect; inactive = no such curve, though single readings can be large or run the other way; also: potency is read from the fitted curve at half-maximal effect; the source files actives as falling curves though it sought activators and does not explain the sign; nearly all actives have a fitted effect of over 65% in size
Target sequence (P80244 whole entry, looked up): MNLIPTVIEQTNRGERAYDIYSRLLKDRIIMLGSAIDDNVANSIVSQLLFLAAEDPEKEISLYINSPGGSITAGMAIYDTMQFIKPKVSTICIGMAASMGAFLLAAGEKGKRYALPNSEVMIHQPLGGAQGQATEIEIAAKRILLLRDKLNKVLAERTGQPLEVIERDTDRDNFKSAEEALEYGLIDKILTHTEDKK
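Buffer: 100 mM Tris/HCl pH8, 100 mM KCl, 0.05% low protease BSA, 2.5% glycerol, 0.01% Tween-20. ClpP 10 microg/mL final; 20 min RT; delta FRET normalized to ADEP and DMSO controls.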
DRD3 antagonist – antagonists of human D3 dopamine receptor; P35462; D3R cells, DiscoveRx beta-arrestin luminescence, antagonist mode; hits give low values; max response, negative = inhibition, %; actives 2.5% (n = 360,000); in the data active = max response below about -50%; inconclusive = no clear call, values can overlap the other calls; also: % is scaled to controls: 0 for no effect and ±100 for the full control effect
Target sequence (P35462 whole entry, looked up): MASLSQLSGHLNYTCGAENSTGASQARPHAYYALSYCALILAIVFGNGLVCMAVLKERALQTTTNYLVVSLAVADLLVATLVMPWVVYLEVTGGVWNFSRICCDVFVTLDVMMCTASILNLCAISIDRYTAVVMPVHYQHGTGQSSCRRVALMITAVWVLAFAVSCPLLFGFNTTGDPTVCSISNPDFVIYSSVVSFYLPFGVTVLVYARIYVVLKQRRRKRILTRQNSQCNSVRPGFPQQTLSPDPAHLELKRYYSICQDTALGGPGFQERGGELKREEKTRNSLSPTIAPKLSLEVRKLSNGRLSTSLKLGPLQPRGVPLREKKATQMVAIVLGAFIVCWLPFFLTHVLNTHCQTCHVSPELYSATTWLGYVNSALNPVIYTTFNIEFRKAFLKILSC
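Cells expressing the human receptor were seeded at 1500 cells/well, incubated overnight at 37 degrees C in 5% CO2, then exposed to library compounds with dopamine controls for 90 minutes at 37 degrees C before luminescent detection.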
DT40 TDP1 CPT – growth inhibition of DT40 Tdp1-/-;hTDP1 cells with camptothecin (screen for TDP1 inhibitors); chicken DT40 Tdp1-/-;hTDP1 cells + 20 nM CPT, ATP luminescence, 48 h; Potency, µM (series often up to 46.2 µM), without a hit: at the top dose activity change, negative = growth inhibition, most hits filed as inhibitors; actives 12% (n = 420,000); also: potency is read from the fitted curve at half-maximal effect; % is scaled to controls: 0 for no effect and ±100 for the full control effect; nearly all actives have a fitted effect of over 55% in size
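Cell growth measured by CellTiter-Glo luminescence after a minimum 48 h, 37 C compound exposure with 20 nM CPT in Tdp1-knockout DT40 cells stably expressing hTDP1, seeded 400/well; qHTS titration format.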
IL1B secr inh – blocks inflammasome-driven IL-1 beta release. THP-1 LPS/ATP IL-1B secretion, AlphaLISA, 16 h; hits give low values. activity change, % at 57.5 µM. actives 4.7% (n = 360,000). AID 743279; in the data active = activity change below about -50%; inconclusive = mostly about -30% to -49%; also: % is scaled to controls: 0 for no effect and ±100 for the full control effect
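THP-1 cells pretreated 1 hr with compounds (up to 57.5 uM final), then stimulated with LPS (250 ng/mL final) plus ATP (1.25 mM final); secreted IL-1B measured by AlphaLISA after 16 hr, decreased signal indicating inhibition.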
DRD3 agonist – agonists of human D3 dopamine receptor; P35462; D3R DiscoveRx beta-arrestin cells, luminescence, 90 min; max activation, %; actives 0.58% (n = 410,000); AID 652048; in the data active = max activation above about 30%; also: 0% is about no effect
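Agonist mode: compounds and dopamine controls were applied to plated cells for 90 min at 37 degrees C after an overnight attachment at 1500 cells/well. Luminescent read-out followed 30 - 60 minutes at room temperature with DiscoveRx detection reagent.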
The depositor's hits bear a star. In the library only some 21% were active in any assay of this set; here they are far more common. Unless noted, calls follow the shape of the dose curve; as a rule, active = well fitted inhibition curve with a large enough effect; inconclusive = small, poorly fitted or top-dose-only effect; inactive = flat fitted curve, though single readings scatter.

`CCOc1ccccc1-c1ccc(C(=O)NCc2ccc(Cl)cc2)o1` gave TDP1 cell noCPT inconclusive, ClpP mod 5% and DT40 TDP1 CPT inconclusive.
Screening Cc1ccc(C2CC(C(F)F)n3ncc(C(=O)Nc4c(C)nn(Cc5c(F)cccc5Cl)c4C)c3N2)cc1 (centres undefined) returned TDP1 cell noCPT 18µM*, ClpP mod 1%, DRD3 antagonist -7, DT40 TDP1 CPT inconclusive, IL1B secr inh -22 and DRD3 agonist -2.
`CCOC(=O)CCNC(=O)N1CCCC(C(=O)c2cc(C)c(OC)c(C)c2)C1` (centres undefined) gave TDP1 cell noCPT inconclusive, ClpP mod 0%, DRD3 antagonist -27, DT40 TDP1 CPT inconclusive, IL1B secr inh 4 and DRD3 agonist 4.
Screening COCCNC(=O)C1(C)CCN(C(=O)c2sccc2C)C1 (centres undefined) returned TDP1 cell noCPT -12%, ClpP mod 2%, DRD3 antagonist -22, DT40 TDP1 CPT -8%, IL1B secr inh 0 and DRD3 agonist -3.
Screening CCN1CCCC1CNC(=O)c1cc(OC)c(OC)c(OC)c1 (centres undefined) returned TDP1 cell noCPT 2%, ClpP mod -12%, DRD3 antagonist -61*, DT40 TDP1 CPT -24%, IL1B secr inh 0 and DRD3 agonist -1.
`CCOC(=O)C(C)Sc1nc(-c2ccccc2Cl)cc(-c2ccccc2)c1C#N` (centres undefined) gave TDP1 cell noCPT inconclusive, ClpP mod -20%, DT40 TDP1 CPT 13µM* and DRD3 agonist 0.
Screening CCN(CC)CCNC(=O)c1cc(Cl)c(N)cc1OC returned TDP1 cell noCPT inconclusive, ClpP mod -4%, DRD3 antagonist -117*, DT40 TDP1 CPT 1%, IL1B secr inh 16 and DRD3 agonist -90.
Screening O=c1oc2ccccc2c(Nc2ccccc2O)c1[N+](=O)[O-] returned TDP1 cell noCPT -16%, DRD3 antagonist inconclusive, DT40 TDP1 CPT -13%, IL1B secr inh -18 and DRD3 agonist -8.
Screening CC(=O)c1c(N2CCN(Cc3ccc4c(c3)OCO4)CC2)nc(=S)n(-c2ccccc2)c1C returned TDP1 cell noCPT 18µM*, ClpP mod 0%, DRD3 antagonist 9, DT40 TDP1 CPT inconclusive, IL1B secr inh -2 and DRD3 agonist -9.
Cc1ccc(C(=O)N2CCCC(N3CCN(c4ccccc4C)CC3)C2)c(=O)[nH]1 (centres undefined) was read as TDP1 cell noCPT -24%, ClpP mod -4%, DRD3 antagonist 20, DT40 TDP1 CPT 5%, IL1B secr inh -7 and DRD3 agonist 9.
For CCc1ccccc1NC(=O)Cn1nc(C(F)(F)F)c2c1CCC2 the results were TDP1 cell noCPT inconclusive, ClpP mod 1%, DRD3 antagonist 6, DT40 TDP1 CPT 8%, IL1B secr inh -16 and DRD3 agonist 8.
For CCCCCCCCCCCC(=O)OCC(O)CO (centres undefined) the results were TDP1 cell noCPT -22%, DT40 TDP1 CPT -3% and DRD3 agonist 8.
O=c1c2c(nc3n1CCCCC3)-c1ccccc1CC21CCCCC1 was read as TDP1 cell noCPT inconclusive, ClpP mod 1%, DRD3 antagonist 8, DT40 TDP1 CPT inconclusive, IL1B secr inh 20 and DRD3 agonist 1.
CC(=O)C1=C(c2ccc(F)cc2)N(C(C)=O)n2c(nnc2C2CCCCC2)S1 was read as TDP1 cell noCPT 23µM*, ClpP mod 1%, DT40 TDP1 CPT inconclusive and DRD3 agonist 8.
COc1ccc(/C=N/NC(=O)c2ccoc2C)cc1COc1c(C)cccc1C was read as TDP1 cell noCPT 15µM*, ClpP mod 0%, DRD3 antagonist 9, DT40 TDP1 CPT 12µM*, IL1B secr inh 6 and DRD3 agonist 8.
Screening Cc1ccc(N2CC(C(=O)N/N=C/c3c(F)cccc3Cl)CC2=O)cc1 (centres undefined) returned TDP1 cell noCPT inconclusive, ClpP mod 1%, DRD3 antagonist -18, DT40 TDP1 CPT -23%, IL1B secr inh -7 and DRD3 agonist -2.
For CCc1ccc(C(=O)NC(C(=O)NCC2CCCO2)C(C)C)cc1 (centres undefined) the results were TDP1 cell noCPT inconclusive, DRD3 antagonist -88*, DT40 TDP1 CPT 19%, IL1B secr inh -4 and DRD3 agonist -20.
`O=C(Cc1ccc([N+](=O)[O-])cc1)N1N=C(C2CC2)CC1(O)C(F)(F)F` (centres undefined) gave TDP1 cell noCPT inconclusive, DRD3 antagonist 5, DT40 TDP1 CPT 26µM*, IL1B secr inh 26 and DRD3 agonist 5.
For COc1ccc(Cn2cc(CN3CC(N4CCSCC4)CS3(=O)=O)nn2)cc1 (centres undefined) the results were TDP1 cell noCPT -12%, ClpP mod -4%, DRD3 antagonist 25, DT40 TDP1 CPT -18%, IL1B secr inh 12 and DRD3 agonist 5.
O=C(CNCc1ccccc1)Nc1ccc(Oc2ccccc2)cc1 was read as TDP1 cell noCPT inconclusive, DRD3 antagonist -27, DT40 TDP1 CPT 14%, IL1B secr inh -58* and DRD3 agonist -7.
For Cc1cc(C)cc(N2C(=O)N(Cc3cc(=O)n4ccccc4n3)c3ccccc3S2(=O)=O)c1 the results were TDP1 cell noCPT inconclusive, ClpP mod inconclusive, DT40 TDP1 CPT inconclusive and DRD3 agonist -13.
Cc1ccc(OCc2cc(C(=O)N3CCN(C4CCCC4)CC3)no2)cc1C was read as TDP1 cell noCPT -24%, ClpP mod 1%, DRD3 antagonist -23, DT40 TDP1 CPT -25%, IL1B secr inh inactive and DRD3 agonist -7.
For Cc1ccc2nc(COc3ccccc3NC(=O)C(C)(C)C)cc(=O)n2c1 the results were TDP1 cell noCPT inconclusive, ClpP mod 25µM*, DT40 TDP1 CPT inconclusive and DRD3 agonist 1.
`O=C(COC(=O)c1cc[n+]([O-])cc1)Nc1ccc([N+](=O)[O-])cc1C(F)(F)F` gave TDP1 cell noCPT -3%, ClpP mod 2%, DRD3 antagonist -12, DT40 TDP1 CPT 0%, IL1B secr inh 2 and DRD3 agonist 2.
CCN(CC)S(=O)(=O)c1ccc(N2CCCC2)c(NC(=O)c2ccccc2OC)c1 was read as TDP1 cell noCPT 15µM*, ClpP mod -5%, DRD3 antagonist 12, DT40 TDP1 CPT inconclusive, IL1B secr inh -2 and DRD3 agonist -3.
